{"source": "PubChem BioAssay AID602357", "about": "(National Center for Advancing Translational Sciences (NCATS), 2012)", "note": "Results filed as inconclusive are left out. The source made the active and inactive calls. Calls follow the shape of the dose curve; as a rule, active = well fitted inhibition curve with a large enough effect; inconclusive = small, poorly fitted or top-dose-only effect; inactive = no such curve, though single readings can be large or run the other way."}
{"target": "Luciferin 4-monooxygenase (Photinus pyralis) (UniProt P08659)", "sequence (P08659 whole entry, looked up)": "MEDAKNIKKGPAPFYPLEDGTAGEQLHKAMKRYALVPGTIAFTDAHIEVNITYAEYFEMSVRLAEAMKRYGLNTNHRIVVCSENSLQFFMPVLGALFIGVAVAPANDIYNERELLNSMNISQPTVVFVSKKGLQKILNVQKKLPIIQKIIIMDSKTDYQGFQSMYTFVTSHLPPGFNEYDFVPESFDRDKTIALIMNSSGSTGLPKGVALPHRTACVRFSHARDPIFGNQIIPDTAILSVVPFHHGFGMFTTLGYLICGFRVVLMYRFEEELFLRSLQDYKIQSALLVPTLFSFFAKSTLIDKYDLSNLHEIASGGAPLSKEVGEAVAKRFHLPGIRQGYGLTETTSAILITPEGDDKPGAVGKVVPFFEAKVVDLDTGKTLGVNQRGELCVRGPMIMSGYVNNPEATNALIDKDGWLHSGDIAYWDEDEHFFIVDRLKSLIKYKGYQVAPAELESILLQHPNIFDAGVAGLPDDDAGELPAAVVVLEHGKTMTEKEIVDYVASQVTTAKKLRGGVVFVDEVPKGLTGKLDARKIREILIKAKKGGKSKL", "experiment": "FLuc inhibitory activity for the follow-up compounds in a biochemical assay with Km concentrations of substrate", "conditions": "purified FLuc, Km substrates, luminescence; series mostly up to 57.5 µM; activity change, negative = inhibition: at the top concentration", "description": "NCGC Assay Overview: Firefly (Photinus pyralis) luciferase is one of the most commonly used transcriptional reporters. It is considered one of the more dynamically responsive reporters - that is, responsive to changes in reporter transcription - as it requires no post-translational modifications and is enzymatically active directly after protein synthesis (Wood, 1998). With no endogenous expression in mammalian cells and without the requirement of external excitation, it offers very little background signal, thus generally providing excellent signal to background for most assays. Previous profiling work to determine the prevalence of compounds that affect FLuc enzymatic activity (PubChem AID 411) identified that ~3% of the MLSMR library (then at ~72K) inhibited FLuc. […] Of the compounds identified in this profile that inhibited FLuc, 151 compounds were selected for further analysis, in an effort to better understand their mode of inhibiting FLuc. The assay described here confirms the FLuc inhibitory activity of the 151 compounds.\nNCGC Assay Protocol Summary: Reagents: 50mM Tris acetate, pH 7.5; 10mM Mg acetate; 10uM D-luciferin (Sigma #L9504); 10uM ATP; 0.01% Tween-20; 0.05% BSA; 10nM P. pyralis luciferase (Sigma #L9506) Control compounds used were two known firefly luciferase inhibitors (3-(5-(3-chlorophenyl)-1,2,4-oxadiazol-3-yl)benzoic acid and 5-(2-fluorophenyl)-3-phenyl-1,2,4-oxadiazole), and DMSO. Three microliters containing firefly luciferase substrates in buffer (final concentrations: 50mM Tris acetate, pH 7.5, 10mM Mg acetate, 0.01% Tween-20, 0.05% BSA, 10uM D-luciferin, and 10uM ATP) are dispensed into each well of a Greiner white, solid-bottom 1536-well format plate using a flying reagent dispenser (FRD). These assay plates were then treated with 23nL of compound or DMSO using a Kalypsys pin tool, which allows for delivery of a 12-point intraplate titration of each compound to the assay plate (quantitative HTS), with a final compound concentrations ranging from approximately ~60uM to 0.3nM. One microliter of firefly luciferase in 500mM Tris-acetate buffer was then delivered by FRD to each well for a final enzyme concentration of 10nM. Luciferase activity was then measured using a ViewLux CCD imager (PerkinElmer), with an average exposure time of 2-30 seconds (2X binning, medium/high gain)."}
{"molecule": "CN(C)c1cccc(C(=O)Nc2ccc(-c3nc4ccccc4s3)cc2)c1", "Potency": "2.91 µM (active)"}
{"molecule": "CCOc1ccc(C(=O)Nc2cccc(C(=O)O)c2)cc1Cl", "Potency": "0.058 µM (active)"}
{"molecule": "Cc1ccc2nc(-c3ccc(N)cc3)sc2c1", "Potency": "0.0819 µM (active)"}
{"molecule": "O=C(Nc1ccccc1C(=O)O)c1ccccc1", "Potency": "32.6 µM (active)"}
{"molecule": "O=C(Nc1ccccc1C(=O)O)c1cccc(NC(=O)c2ccco2)c1", "Potency": "18.3 µM (active)"}
{"molecule": "CC(=O)Oc1ccc(C(=O)Nc2ccccc2C(=O)Nc2ccc(C(=O)O)cc2)cc1", "Potency": "5.8 µM (active)"}
{"molecule": "Cc1ccc(C(=O)Nc2ccc(C(=O)O)cc2)cc1S(=O)(=O)NCc1ccccc1", "activity change, negative = inhibition": "3.69% (inactive)"}
{"molecule": "Cc1ccc(C(=O)O/N=C(\\N)c2ccccn2)cc1", "Potency": "0.0291 µM (active)"}
{"molecule": "CN(C)S(=O)(=O)c1ccc(C(=O)Nc2ccccc2C(=O)O)cc1", "Potency": "13 µM (active)"}
{"molecule": "CC(C)c1ccc(-c2nc3ccccc3s2)cc1", "Potency": "0.0291 µM (active)"}
{"molecule": "O=C(O)c1ccc(NC(=O)c2cc(S(=O)(=O)N3CCCCC3)c(Cl)cc2Cl)cc1", "activity change, negative = inhibition": "8.63% (inactive)"}
{"molecule": "CN(C)S(=O)(=O)c1ccc(C(=O)Nc2cccc(C(=O)O)c2)cc1", "Potency": "10.3 µM (active)"}
{"molecule": "CCn1c(C)nc2cc(-c3nc4n(n3)Cc3ccccc3-4)ccc21", "Potency": "0.0231 µM (active)"}
{"molecule": "O=C(Cc1ccccc1)Nc1ccccc1C(=O)Nc1ccc(C(=O)O)cc1", "activity change, negative = inhibition": "-2.27% (inactive)"}
{"molecule": "CCOC(=O)N1CCN(CC(=O)Nc2nc3ccc(OC)cc3s2)CC1", "activity change, negative = inhibition": "-13.5% (inactive)"}
{"molecule": "COc1ccc(-c2cccc(C(=O)Nc3cccc(C(=O)O)c3)c2)cc1", "Potency": "4.61 µM (active)"}
{"molecule": "Cc1ccc(C(=O)Nc2cccc(C(=O)O)c2)cc1", "Potency": "0.0326 µM (active)"}
{"molecule": "O=C(Nc1ccccc1C(=O)O)c1ccc(NC(=O)C2CCCO2)cc1", "note": "(stereo not given)", "Potency": "16.3 µM (active)"}
{"molecule": "Nc1ccccc1C(=O)Nc1cccc(C(=O)O)c1", "Potency": "2.06 µM (active)"}
{"molecule": "O=C(O)c1cccc(NC(=O)c2ccc(S(=O)(=O)c3ccccc3)cc2)c1", "Potency": "5.8 µM (active)"}
{"molecule": "COc1ccc(C(=O)Nc2nc3ccc(OC)cc3s2)cc1", "Potency": "1.83 µM (active)"}
{"molecule": "Cc1ccc(C(=O)Nc2ccc(C(=O)O)cc2)cc1S(=O)(=O)Nc1ccccc1", "activity change, negative = inhibition": "18.1% (inactive)"}
{"molecule": "COc1ccc(CC(=O)Nc2cccc(C(=O)Nc3ccccc3C(=O)O)c2)cc1OC", "Potency": "41.1 µM (active)"}
{"molecule": "Nc1ccc(-c2nc3cc(N)ccc3s2)cc1", "Potency": "0.819 µM (active)"}
{"molecule": "CCOc1ccc2nc(NC(=O)c3ccoc3C)sc2c1", "Potency": "0.651 µM (active)"}
{"molecule": "COc1ccc2nc(NC(=O)c3cccc(S(=O)(=O)N4CCOCC4)c3)sc2c1", "Potency": "20.6 µM (active)"}
{"molecule": "O=C(Nc1cccc(-c2nc3ccccc3s2)c1)c1cc(-n2cnnc2)ccc1Cl", "Potency": "11.6 µM (active)"}
{"molecule": "O=C(Nc1ccccc1C(=O)O)c1cccc(S(=O)(=O)N2CCCC2)c1", "Potency": "13 µM (active)"}
{"molecule": "c1ccc2sc(-c3ccc4c(c3)OCO4)nc2c1", "Potency": "0.326 µM (active)"}
{"molecule": "CCc1noc(C)c1C(=O)Nc1nc2ccc(OC)cc2s1", "Potency": "13 µM (active)"}
{"molecule": "O=S(=O)(c1ccc(-c2nc3ccccc3s2)cc1)N1CCCC1", "activity change, negative = inhibition": "-0.117% (inactive)"}
{"molecule": "CCOc1ccc2nc(NC(=O)c3ccccc3)sc2c1", "Potency": "0.326 µM (active)"}
{"molecule": "COc1ccc2nc(NC(=O)c3ccc4ncsc4c3)sc2c1", "Potency": "1.63 µM (active)"}
{"molecule": "O=C(Nc1ccccc1C(=O)O)c1cccc(NC(=O)c2ccc(Br)o2)c1", "Potency": "23.1 µM (active)"}
{"molecule": "O=C(Nc1ccccc1C(=O)Nc1ccccc1C(=O)O)c1ccccc1", "Potency": "16.3 µM (active)"}
{"molecule": "CCOc1ccc2nc(NC(=O)c3cccnc3)sc2c1", "Potency": "2.91 µM (active)"}
{"molecule": "COc1ccccc1C(=O)Nc1ccc(C(=O)O)cc1", "activity change, negative = inhibition": "-16.1% (inactive)"}
{"molecule": "CCOc1ccc2nc(NC(=O)c3ccccn3)sc2c1", "Potency": "0.517 µM (active)"}
{"molecule": "Nc1ccccc1-c1nc2ccccc2s1", "Potency": "8.19 µM (active)"}
{"molecule": "O=C(Nc1c(Cl)cc(Cl)cc1-c1nc2ccccc2s1)c1ccc(Br)o1", "activity change, negative = inhibition": "-2.8% (inactive)"}
